# From PubChem BioAssay
# Rows were chosen to be rich in hits. Some 9.2% of all compounds tested hit in one or more screens of this group.
# FLuc modulator: firefly luciferase modulation, counter-screen for miR-21 project | purified FLuc, Km substrates, luminescence inhibition | Potency, µM (top dose mostly 57.5 µM), for the others: at the highest dose activity change, negative = inhibition, hits mostly inhibitors | hit rate 6.9% among 360,000;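 further: plate controls were vehicle for no effect and reference inhibitor for full effect; nearly all actives have a fitted effect of over 55% in size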
# Target sequence (P08659 whole entry, looked up): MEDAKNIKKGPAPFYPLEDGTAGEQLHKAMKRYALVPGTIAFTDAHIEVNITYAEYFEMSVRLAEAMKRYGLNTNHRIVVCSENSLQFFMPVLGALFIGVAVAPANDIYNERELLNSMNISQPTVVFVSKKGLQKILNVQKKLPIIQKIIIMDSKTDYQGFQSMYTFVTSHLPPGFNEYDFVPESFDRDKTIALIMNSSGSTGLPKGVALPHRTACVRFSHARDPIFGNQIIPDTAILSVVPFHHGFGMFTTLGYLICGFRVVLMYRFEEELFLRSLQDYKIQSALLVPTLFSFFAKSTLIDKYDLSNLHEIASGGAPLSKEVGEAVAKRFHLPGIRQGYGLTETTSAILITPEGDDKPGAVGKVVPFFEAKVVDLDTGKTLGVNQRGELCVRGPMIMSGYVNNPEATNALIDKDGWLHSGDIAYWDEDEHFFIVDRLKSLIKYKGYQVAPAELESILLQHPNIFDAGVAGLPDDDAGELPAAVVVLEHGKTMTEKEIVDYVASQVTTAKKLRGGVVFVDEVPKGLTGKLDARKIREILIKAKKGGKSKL
#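 Purified P. pyralis luciferase (10nM final) with 10uM D-luciferin and 10uM ATP (Km levels) in 50mM Tris acetate pH 7.5, 10mM Mg acetate, 0.01% Tween-20, 0.05% BSA; qHTS 6-point titration, ~60 µM downward; luminescence read.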
# SMN2 splice up: enhancers of SMN2 splice variant expression | AID 1458 | Potency, µM (highest dose often 46.1 µM), for the others: top-dose activity change, positive = activation, hits mostly activators | hit rate 2.8% among 210,000 | HEK293 SMN2-luciferase splicing reporter, luminescence, 30-36 h; further: % of control where 0% means no effect; nearly all actives have a fitted effect of over 55% in size
#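 HEK293 cells carry an SMN2 […]–luciferase reporter in which exon 7 inclusion puts luciferase in frame. Cells were plated 10-12 h before compound addition, then incubated 30-36 h at 37C. ONE-Glo luminescence was read; sodium butyrate at 4.5 mM final served as control.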
# Rab9 promoter act: Rab9 promoter activation; Potency, µM (series often up to 9.22 µM), without a hit: top-dose activation, negative = inhibition, usual class: activators; hit rate 2.8% among 320,000; Huh7 Rab9 promoter-luciferase reporter, luminescence, 24 h; further: % of control where 0% means no effect; nearly all actives have a fitted effect of over 60% in size
#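 Huh7 cells stably carrying a Rab9 promoter-luciferase reporter, 1500 cells per well in OP-MEM I with 10% FBS, treated with compound 24 hours at 37C. Luciferase activity read by luminescence after 10 minutes with Amplite reagent.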
# NPC1 promoter act: NPC1 promoter activation; Potency, µM (series often up to 9.22 µM), for inactives: top-dose activation, usual class: activators; AID 485313; Huh7 NPC1 promoter luciferase reporter, 24 h; hit rate 2.4% among 320,000; further: % of control where 0% means no effect; nearly all actives have a fitted effect of over 60% in size
#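 Compounds in DMSO were transferred onto Huh7 NPC1-luciferase reporter cells pre-incubated 2 h; after 24 h at 37 °C, Amplite reagent was dispensed and luminescence recorded 10 min later.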
# ELG1 genotoxic: inducers of genotoxicity in HEK293T ELG1-luciferase cells; HEK293T ELG1-luciferase reporter, luminescence, 16 h; Potency, µM (doses to about 46 µM), without a hit: top-dose activity change, positive = activation, hits mostly activators; hit rate 1.3% among 330,000; AID 504466; further: % of control where 0% means no effect; nearly all actives have a fitted effect of over 60% in size
#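 Step 1: seed 2,000 HEK293T ELG1-luciferase cells per well. Step 2: add compound or DMSO, incubate 16 hr at 37 °C. Step 3: ONE-Glo, 30 min at room temperature, read luminescence.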
# ELG1 repair inh: inhibitors of ELG1-dependent DNA repair in HEK293T cells; HEK293T ELG1-luciferase reporter, luminescence, 16 h; DNA damage induced by 5-fluorouridine; Potency, µM (top dose mostly 46.1 µM), inactives show top-dose activity change, negative = inhibition, hits mostly inhibitors; hit rate 2.3% among 330,000; further: on the % scale 0 is the no-effect control and ±100 the full control effect; nearly all actives have a fitted effect of over 55% in size
#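 DMSO vehicle served as the neutral condition. Each well held 2,000 cells given 5-fluorouridine plus compound; after 16 hr at 37 °C/5% CO2, ONE-Glo was added and luciferase measured 30 min later.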
# Numbers without * were called inactive; u = inconclusive; x = no result shown; [ ] = remark or other dose. The call rests on the fitted dose curve; in most records, active means well fitted curve in the direction sought with a large enough effect; inconclusive means small, poorly fitted or top-dose-only effect, or another doubt; inactive means no such curve, though single readings can be large; an effect the other way counts as inactive or inconclusive. Potency means the concentration at half of the fitted maximal effect.
SMILES,FLuc modulator,SMN2 splice up,Rab9 promoter act,NPC1 promoter act,ELG1 genotoxic,ELG1 repair inh
Cc1ccc2nc(-c3c[nH]c4ccccc34)c(Nc3ccc(F)cc3)n2c1,5.7%,14.1µM*,x,x,x,x
Cc1cc(Cl)c(S(=O)(=O)Nc2cccc(O)c2)cc1OCC(N)=O,0.8%,3.98µM*,-1.7%,-2.4%,2.5%,14.7%
c1ccc(-c2ncc(CSc3nncn3-c3ccccc3)s2)cc1,-0.3%,-55.1%,1.0%,0.5%,-0.1%,-1.3%
O=C(O)c1ccc(CSc2nc3ccccc3o2)cc1,19µM*,-9.8%,0.2%,-1.2%,4.6%,4.8%
Cc1c(CCC(=O)O)c(=O)oc2cc3occ(-c4ccc(Cl)cc4)c3cc12,16.9µM*,x,-3.9%,-4.0%,2.8%,-10.3%
COc1ccc(CCNC(=O)C2CCCN(c3nc4c(C)cc(C)cc4s3)C2)cc1OC (centres undefined),u,2.82µM*,x,x,x,x
CC(C)(C)C1CCc2c(sc(NC(=O)c3ccco3)c2C(N)=O)C1 (centres undefined),0.426µM*,-60.0%,2.82µM*,u,u,u
COC(=O)CC1(C(=O)OC)Oc2ccc(Br)cc2C(=O)N1c1ccc(Br)cc1Cl (centres undefined),-0.5%,x,-14.5%,1.3%,-15.6%,23.1µM*
O=C(COc1ncnc2ccccc12)Nc1ccc(Cl)c(S(=O)(=O)N2CCOCC2)c1,5.2%,x,-4.0%,-3.2%,-1.0%,u
c1ccc2c(c1)NC1(CCCCC1)n1c-2nc2ccccc21,21.3µM*,25.1%,28.3%,u,u,u
COc1ccc(-c2nc(CS(=O)CC(=O)NCc3ccc4c(c3)OCO4)c(C)o2)cc1OC (centres undefined),-7.4%,x,3.5%,1.5%,-4.9%,14.6µM*
Cc1ccccc1NC(=O)c1ccc(NC(=O)c2ccco2)cc1,u,1.1%,13.2%,12.4%,u,u
COC(=O)C1CCN(C(=O)CSc2ccccc2)CC1,-1.5%,7.1%,0.3%,-0.4%,2.1%,11.8%
CCOC(=O)C(Cc1c[nH]c2ccccc12)NC(=O)COc1ccc(CC)cc1 (centres undefined),-20.6%,-11.3%,x,x,x,x
CC(=O)Nc1ccc(S(=O)(=O)N2CCc3nc(COc4ccccc4)c4c(c3C2)CO[C@@H](C)C4)cc1,x,1.0%[9.22 µM],x,x,x,x
CCn1c(SCC(=O)Nc2ccc3c(c2)OCO3)nnc1-c1cnccn1,-0.1%,-19.1%,0.1%,1.9%,1.4%,-4.1%
COc1ccccc1NC(=O)Nc1nc(CC(=O)N2CCN(c3ccc(F)cc3)CC2)cs1,2.5%,x,-4.3%,-7.2%,-4.8%,16.4µM*
O=C(O)Cc1sc(Nc2cccc3ccccc23)nc1-c1ccc(F)cc1,u,x,-1.5%,-2.0%,2.7%,-11.0%
CCCCCCCNC(=O)C1(CC2CC(c3ccc(Cl)cc3)=NO2)CCNCC1 (centres undefined),2.6%,x,3.2%,-2.4%,-16.7%,0.0%
CN(C)S(=O)(=O)Oc1cccc(C(=O)Nc2ccc([N+](=O)[O-])cc2)c1,13.5µM*,-25.4%,u,15.3%,-13.9%,u
CCc1ccc(/C=C2\SC(=S)N(CCCC(=O)Nc3ccccn3)C2=O)cc1,15.1µM*,-57.3%,-20.2%,-21.3%,-0.9%,-18.4%
Cn1c(N)c(C(=O)c2ccc(Oc3ccccc3)cc2)c(=O)n(C)c1=O,-8.5%,-1.6%,1.3%,-1.2%,7.9%,u
O=C(NCC(c1ccc2c(c1)OCO2)N1CCN(c2ccccc2)CC1)c1ccccc1F (centres undefined),0.8%,x,x,x,x,x
Cc1cc(-c2nnc(SCC(=O)Nc3ccc(C)c(C)c3)n2N)n[nH]1,10.7µM*,x,5.8%,17.8%,0.6%,22.9%
O=C(Nc1ccc(NC(=O)c2cccc([N+](=O)[O-])c2)cc1)c1cccc([N+](=O)[O-])c1,-18.4%,x,14.9%,16.2%,12.7%,u
SMILES,FLuc modulator,SMN2 splice up,Rab9 promoter act,NPC1 promoter act,ELG1 genotoxic,ELG1 repair inh
O=C(O)c1ccccc1Nc1ccc([N+](=O)[O-])cc1,u,7.08µM*,u,19.5%,-1.8%,u
COc1ccccc1C(=O)Nc1nc2cc3c(cc2s1)OCO3,0.536µM*,x,1.58µM*,1.78µM*,u,u
C=CCN(CC=C)CCOc1cc(C)ccc1[N+](=O)[O-],4.2%,-2.2%,2.4%,-1.7%,-1.7%,8.8%
Cc1nc2ccc(NC(=O)c3ccc(S(=O)(=O)N4CCOCC4)cc3)cc2s1,0.5%,-48.5%,-10.0%,-3.6%,-6.8%,9.2µM*
COc1ccccc1N1CCN(C(=O)c2ccc3c(c2)CCN3S(C)(=O)=O)CC1,0.3%,x,-15.1%,0.1%,-5.1%,-2.5%
O=C(Oc1ccccc1)c1ccc(NC(=O)c2ccco2)cc1,2.69µM*,8.5%,29.6%,21.7%,u,u
Cc1c(CC(=O)NCCc2ccccc2F)c(=O)oc2cc(O)c(Cl)cc12,-18.8%,1.1%,x,x,x,x
COc1ccc(/C=N/NC(=O)CN(C)S(=O)(=O)c2ccc(NC(C)=O)cc2)cc1,u,x,-3.5%,-4.7%,-2.8%,8.5%
FC(F)Oc1ccc(-n2cc(-c3ccc(Cl)cc3)[n+]3c2CCCCC3)cc1,-2.5%,x,-13.9%,2.2%,-10.9%,u
Cc1cccc(C)c1Nc1nn2c(=O)c3cc4c(cc3nc2s1)OCO4,-8.3%,-2.4%,x,x,x,x
O=C(NCCc1ccccc1)c1ccc2c(c1)OCCCO2,0.0601µM*,x,u,-37.0%,u,u
O=C(NC(=S)Nc1ccccn1)c1ccc(-c2ccccc2)cc1,1.51µM*,x,0.282µM*,0.112µM*,u,u
CCOC(=O)C1CCN(C(=O)Cn2c(=O)oc3cc(S(=O)(=O)N4CCCC4)ccc32)CC1,1.5%,x,8.4%,-2.1%,0.0%,7.2%
COc1ccc(/C=N/NC(N)=S)cc1OC(=O)c1ccccc1,0.5%,12.9%,-5.6%,0.4%,17.1%,u
CCn1cc(C(=O)NCc2ccc(C)cc2)c(=O)c2cc(S(=O)(=O)N(C)C)ccc21,-1.4%,x,0.9%[1.84 µM],-3.8%,-0.9%,20.6µM*
O=C(CSc1nnc(NC(=O)c2ccc(F)cc2)s1)NC1CC1,5.36µM*,x,u,2.51µM*,u,u
COC(=O)c1oc2ccc(Cl)cc2c1-n1cccc1,-0.6%,3.7%,-7.5%,-1.0%,-1.5%,12.1%
COc1ccc(CNC(=O)Cn2nc(C)c3c(C)n(-c4ccc(C)cc4)nc3c2=O)cc1OC,-0.6%,x,-5.7%,-5.9%,-11.1%,20.6µM*
CCCN1C/C(=C/c2ccc3c(c2)OCO3)C(=O)/C(=C/c2ccc3c(c2)OCO3)C1,-1.3%,-72.6%,-24.8%,-10.9%,-18.7%,23.1µM*
O=C(Oc1ccc(-c2cn3c(n2)SCC3)cc1)c1ccccc1,u,u,0.7%,0.3%,18.4µM*,19.6%
Cc1cc(Br)cc(/C=N/NC(=O)c2ccc3c(c2)OCO3)c1O,u,x,-6.4%,-29.7%,13.1%,u
CCCCN(c1ccccc1)c1ncnc2c1cnn2-c1cccc(C)c1,-15.1%,x,x,x,x,x
